The values below come from PubChem BioAssay (NCATS).

Assay [1] in a line: AP1 Signaling Pathway (AID 357; active = well fitted curve in either direction with a large enough effect, not every such curve was filed as active;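 note: ME-180 reporter cells stimulated with EGF at its EC50 level; % is set by controls: 0 for no effect and ±100 for the full control effect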). Particulars: ME-180 AP-1-bla reporter, EGF-induced, beta-lactamase ratio, 5 h; at 7.69 µM (top of the series) unless noted. The essentials:
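AP-1-bla ME-180 cells, Opti-MEM + 0.5% dialyzed FBS, plated overnight 37 °C. Cpd titration + EC50 EGF, 5 h 37 °C. CCF4 2.5 h RT; ex 405, em 460/530 ratio → %activity, AC50.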

The target of assay [2] is Cytochrome P450 1A2 (Homo sapiens) (UniProt P05177). Kind of assay: p450-cyp1a2 (AID 410; calls by dose curve; note: potency is the fitted concentration of half-maximal effect). The essentials: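 Luminescent demethylation readout: Luciferin-ME (100uM, equal to Km) turned over by 20nM CYP1A2 for 60 min at room temperature after NADPH regeneration addition, following 10 min compound preincubation. Normalization used 57 uM furafylline as full inhibition.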
Sequence of Cytochrome P450 1A2 (Homo sapiens) (P05177 whole entry, looked up): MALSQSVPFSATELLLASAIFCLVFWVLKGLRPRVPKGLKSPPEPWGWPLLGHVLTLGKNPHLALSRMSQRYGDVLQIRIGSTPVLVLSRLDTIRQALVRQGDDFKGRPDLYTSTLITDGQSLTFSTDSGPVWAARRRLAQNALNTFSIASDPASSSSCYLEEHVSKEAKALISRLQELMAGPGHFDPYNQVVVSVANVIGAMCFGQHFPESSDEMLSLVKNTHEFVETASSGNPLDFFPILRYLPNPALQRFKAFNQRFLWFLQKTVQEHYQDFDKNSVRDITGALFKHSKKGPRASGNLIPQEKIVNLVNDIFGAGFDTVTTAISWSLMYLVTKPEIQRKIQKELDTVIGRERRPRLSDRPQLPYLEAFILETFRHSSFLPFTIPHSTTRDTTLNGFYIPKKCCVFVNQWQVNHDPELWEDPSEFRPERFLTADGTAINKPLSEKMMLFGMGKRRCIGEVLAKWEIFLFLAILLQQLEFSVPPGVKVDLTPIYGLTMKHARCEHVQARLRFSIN
The nature of assay [3]: NFAT Signaling Pathway (AID 444; active = well fitted curve in either direction with a large enough effect, not every such curve was filed as active;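 note: carbachol stimulus at about its EC50 of 1 µM final; % is set by controls: 0 for no effect and ±100 for the full control effect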). Particulars: Jurkat NFAT-bla M1, carbachol, beta-lactamase ratio, 5 h; at 7.69 µM (top of the series) unless noted. The essentials: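 Jurkat cells carrying an NFAT-driven β-lactamase reporter and co-transfected muscarinic M1 receptor were treated with compound plus carbachol (1 uM final, an EC50 level) for 5 h at 37 °C. CCF4 loading followed for 1 h at RT; 460/530 nm ratio gave %activity.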

The nature of assay [4]: Stat Signaling Pathway (AID 446; active = well fitted curve in either direction with a large enough effect, not every such curve was filed as active;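 note: ME-180 cervical cancer cells given 40 pM IL-6 alongside compound; SIE-controlled beta-lactamase reporter measured as 460/530 nm FRET emission ratio; % is set by controls: 0 for no effect and ±100 for the full control effect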). Particulars: ME-180 SIE beta-lactamase reporter, IL-6 stimulated, 5 h; at 7.69 µM (top of the series) unless noted. The essentials: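 Emission at 460 and 530 nm (excitation 405 nm) reports SIE-controlled beta-lactamase in ME-180 cells. Cells received compound with 40 pM IL-6 for 5 hrs at 37 C; data scaled between 300 pM IL-6 and 125 nM JAK-inhibitor controls.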

The target of assay [5] is Glucocorticoid receptor (Homo sapiens) (UniProt P04150). Put plainly: GR-GFP Redistribution (AID 450;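 active = compounds whose dose series gives a full or clear partial fitted curve of increased nuclear translocation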; note: potency is the fitted concentration of half-maximal effect). Particulars: U2OS GR-GFP nuclear translocation, laser cytometry, 2 h.
Sequence of Glucocorticoid receptor (Homo sapiens) (P04150 whole entry, looked up, the tested form may be a part): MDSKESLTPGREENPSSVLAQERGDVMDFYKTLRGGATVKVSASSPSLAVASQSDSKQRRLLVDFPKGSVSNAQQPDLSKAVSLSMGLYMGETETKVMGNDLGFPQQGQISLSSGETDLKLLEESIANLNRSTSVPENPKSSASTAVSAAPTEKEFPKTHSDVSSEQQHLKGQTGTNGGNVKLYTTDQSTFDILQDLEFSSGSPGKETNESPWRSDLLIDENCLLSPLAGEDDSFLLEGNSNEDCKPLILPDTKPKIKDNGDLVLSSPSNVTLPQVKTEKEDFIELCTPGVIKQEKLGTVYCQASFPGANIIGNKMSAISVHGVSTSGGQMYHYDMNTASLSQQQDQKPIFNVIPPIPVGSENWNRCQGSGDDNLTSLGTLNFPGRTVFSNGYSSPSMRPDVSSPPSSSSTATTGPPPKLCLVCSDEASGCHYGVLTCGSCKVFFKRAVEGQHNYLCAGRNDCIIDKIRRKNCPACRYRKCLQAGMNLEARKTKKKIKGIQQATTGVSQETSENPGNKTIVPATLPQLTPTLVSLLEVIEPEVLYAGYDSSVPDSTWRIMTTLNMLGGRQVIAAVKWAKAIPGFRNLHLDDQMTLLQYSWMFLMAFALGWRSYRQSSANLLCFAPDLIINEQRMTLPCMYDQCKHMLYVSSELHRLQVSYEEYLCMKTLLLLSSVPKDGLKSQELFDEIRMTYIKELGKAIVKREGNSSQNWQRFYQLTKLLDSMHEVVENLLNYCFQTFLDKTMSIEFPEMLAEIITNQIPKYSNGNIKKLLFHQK
Assay [6] shares this target. Kind of assay: GR-EFC Redistribution (AID 451; calls by dose curve; note: potency is the fitted concentration of half-maximal effect). Particulars: CHO-K1 GR-EFC translocation, beta-gal luminescence, 2 h. Put shortly: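 CHO-K1 cells stably expressing nuclear-localized β-gal enzyme acceptor and GR fused C-terminally to the enzyme donor fragment; ligand-driven nuclear translocation restores β-gal by complementation. Compounds titrated up to 46 uM final, 2 h at 37 °C; luminescence read.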

Assay [7] deals with Mitogen-activated protein kinase 10 (Mus musculus) (UniProt Q61831). Kind of assay: JNK3 AlphaScreen Assay (AID 530; active = well fitted curve in either direction with a large enough effect, not every such curve was filed as active;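 note: kinase came from lysate of stimulated human HepG2 cells; signal reports phosphorylation of biotinylated GST-cJun 1-79 at Ser73 with 10 µM ATP; % is set by controls: 0 for no effect and ±100 for the full control effect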). Put shortly:
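Phosphorylation of biotinylated GST-cJun(1-79) at Ser73 is measured by AlphaScreen proximity luminescence. Enzyme is JNK3 in HepG2 lysates activated with interleukin-1beta and tumor necrosis factor alpha; ATP is 10 uM final.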

Assay [8] concerns the target 3',5'-cyclic-AMP phosphodiesterase 4B (Homo sapiens) (UniProt Q07343). Kind of assay: qHTS Assay for Inhibitors of PDE-IV (AID 607; active = well fitted activation curve with a large enough effect in the main read-out, with a control signal flat, not every such curve was filed as active; note: % of control where 0% means no effect). The essentials:
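The readout is membrane depolarisation from a cAMP-sensing CNG channel, detected with a potential dye at ex 535/em 590. Cells were HEK293-derived (endogenous PDE-IV) at 1000 cells/well, titrated up to 22.9 uM final.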
A general note: In qHTS, concentration-response curves come from the screen itself.

In assay [9] the target is Cytochrome P450 3A4 (Homo sapiens) (UniProt P08684). Put plainly: qHTS Assay for Inhibitors and Substrates of Cytochrome P450 3A4 (AID 884). Note: potency is the fitted concentration of half-maximal effect; nearly all actives have a fitted effect of over 50% in size. The essentials:
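Luminescent readout of luciferin produced by CYP3A4 (20 nM) dealkylation of Luciferin-PPXE, 25 uM (its KM). NADPH-driven reaction ran 60 min at RT after 10 min compound preincubation; data scaled to 57 uM ketoconazole as 100% inhibition.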

The target is the same in assay [10]. Put plainly: qHTS Assay for Activators of Cytochrome P450 3A4 (AID 885). Note: nearly all actives have a fitted effect of over 65% in size. Put shortly:
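Activators are scored by enhanced luminescence from CYP3A4 conversion of luciferin-PPXE (25uM, equal to KM) to luciferin, after 60 min at RT with an NADPH-regenerating system.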

The target in assay [11] is Cytochrome P450 2D6 (Homo sapiens) (UniProt P10635). Kind of assay: qHTS Assay for Inhibitors and Substrates of Cytochrome P450 2D6 (AID 891). Note: potency is the fitted concentration of half-maximal effect; nearly all actives have a fitted effect of over 60% in size. Put shortly: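 Luminescent read-out of luciferin formed by 5 nM human CYP2D6 demethylating 30 uM Luciferin-ME EGE (Km level) over 60 min at room temperature after NADPH regeneration addition. Data normalized to full inhibition by 1.43 uM quinidine.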

Assay [12] concerns the target Dual specificity protein kinase CLK4 (Homo sapiens) (UniProt Q9HAZ1). Put plainly: qHTS Assay for Inhibitors of CDC-like Kinase 4 (Kinase-Glo Assay) (AID 1770). Note: nearly all actives have a fitted effect of over 65% in size. Note: potency is the fitted concentration of half-maximal effect. The essentials: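 Recombinant human Clk4 (25 nM) phosphorylated RS repeat peptide (100 uM) with 1 uM ATP in Tris pH 7.5/MgCl2/EGTA/DTT/Triton buffer for 4.5 h at room temperature. Residual ATP was quantified by Kinase-Glo luciferase luminescence.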

For assay [13] the target is unchanged. Put plainly: qHTS Assay for Inhibitors of CDC-like Kinase 4 (ADP-Glo Assay) (AID 1771). Note: nearly all actives have a fitted effect of over 70% in size. Note: potency is the fitted concentration of half-maximal effect. Put shortly:
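ADP production was read by ADP-Glo luminescence after residual ATP depletion, following 1 h room-temperature reaction of 25 nM Clk4, 1 uM ATP and 100 uM RS peptide with MgCl2, EGTA, DTT and Triton X-100.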

For assay [14] the target is unchanged. Kind of assay: qHTS Assay for Inhibitors of CDC-like Kinase 4 (ADP-FP Assay) (AID 1795). Note: nearly all actives have a fitted effect of over 60% in size. Note: potency is the fitted concentration of half-maximal effect. Put shortly: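 Recombinant human Clk4 (6.25 nM) phosphorylated RS repeat peptide (100 uM) with 1 uM ATP in Tris pH 7.5/MgCl2/EGTA/DTT/Triton buffer for one hour. ADP was quantified by Transcreener competitive fluorescence polarization against an ADP calibration curve.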

For assay [15], the target named is Ubiquitin carboxyl-terminal hydrolase 1 (Homo sapiens) (UniProt O94782). Kind of assay: Inhibitors of USP1/UAF1: Pilot qHTS (AID 504865). Note: nearly all actives have a fitted effect of over 35% in size. Note: potency is the fitted concentration of half-maximal effect. Put shortly: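 USP1/UAF1 complex (1nM) preincubated with compound 15 min at room temperature, then Ub-Rho substrate (150nM final) added. Fluorescence read kinetically at 480/540 nm, 6 reads every 60 seconds. Buffer: 50mM HEPES pH 7.8, 0.5mM EDTA, 0.1 mg/ml BSA, 1mM TCEP, 0.01% Tween-20.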
Sequence of Ubiquitin carboxyl-terminal hydrolase 1 (Homo sapiens) (O94782 whole entry, looked up): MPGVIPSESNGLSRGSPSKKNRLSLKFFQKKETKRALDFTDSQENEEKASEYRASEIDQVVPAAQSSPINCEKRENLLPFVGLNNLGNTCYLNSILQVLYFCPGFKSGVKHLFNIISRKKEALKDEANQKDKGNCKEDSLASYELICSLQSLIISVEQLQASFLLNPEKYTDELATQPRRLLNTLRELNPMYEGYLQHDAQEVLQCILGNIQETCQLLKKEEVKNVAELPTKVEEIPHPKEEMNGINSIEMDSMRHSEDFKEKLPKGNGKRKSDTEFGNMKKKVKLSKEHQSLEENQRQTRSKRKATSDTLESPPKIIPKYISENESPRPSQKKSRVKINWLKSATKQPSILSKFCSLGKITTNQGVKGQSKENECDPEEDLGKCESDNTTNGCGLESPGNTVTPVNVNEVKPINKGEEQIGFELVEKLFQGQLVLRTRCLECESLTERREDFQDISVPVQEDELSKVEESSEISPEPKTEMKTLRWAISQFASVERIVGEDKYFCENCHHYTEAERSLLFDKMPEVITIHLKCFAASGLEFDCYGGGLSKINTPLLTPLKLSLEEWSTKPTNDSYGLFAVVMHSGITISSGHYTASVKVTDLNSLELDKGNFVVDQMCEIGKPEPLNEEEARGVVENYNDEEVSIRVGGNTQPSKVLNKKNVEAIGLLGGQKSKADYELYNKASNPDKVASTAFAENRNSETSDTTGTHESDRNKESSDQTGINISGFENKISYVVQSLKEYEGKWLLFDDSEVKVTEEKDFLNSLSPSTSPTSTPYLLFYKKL

The nature of assay [16]: Primary qHTS for small molecule stabilizers of the endoplasmic reticulum resident proteome: Secreted ER Calcium Modulated Protein (SERCaMP) assay (AID 1508630). Note: % is set by controls: 0 for no effect and ±100 for the full control effect. Put shortly: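 The SH-SY5Y reporter protocol was run at 3 concentrations up to 38.3 uM (primary) or 11 concentrations (follow-up): 16 h compound, 100 nM thapsigargin for 4 h, then extracellular luciferase luminescence.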

Assay [17] addresses Cytochrome P450 2C19 (Homo sapiens) (UniProt P33261). Put plainly: qHTS Assay for Inhibitors and Substrates of Cytochrome P450 2C19 (AID 899). Note: potency is the fitted concentration of half-maximal effect; nearly all actives have a fitted effect of over 60% in size. Put shortly:
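Human CYP2C19 (5nM) with Luciferin-H EGE at 10uM (its KM) in 50mM KPO4 was preincubated with compound for 10 min at 37C. NADPH regeneration started a 60 min 37C reaction. Luciferin was read by luminescence, normalized to 57uM ketoconazole.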

The target of assay [18] is Lysosomal acid glucosylceramidase (Homo sapiens) (UniProt P04062). Kind of assay: Glucocerebrosidase-p2 (AID 348; in the data active = potency below about 10 µM; note: potency is the fitted concentration of half-maximal effect). Particulars: purified GBA, blue fluorogenic substrate, 40 min. Put shortly:
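Normal human glucocerebrosidase (0.2 nM) with blue fluorogenic substrate (80 uM final) in citrate/phosphate pH 5.9 with 10mM sodium taurocholate, 0.01% tween-20; 40 min RT, NaOH/glycine stop; fluorescence Ex 365/Em 440; AC50 from a titration from 0.6 nM upwards.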

Assay [19] can be described thus: qHTS Assay for Identification of Small Molecule Agonists for Hypoxia Response Element Signaling Pathway (AID 914; active = well fitted activation curve with a large enough effect in the signal ratio, with a control signal flat, not every such curve was filed as active; the % refers to the signal ratio; note: potency is the fitted concentration of half-maximal effect). Particulars: ME-180 (cervical carcinoma) HRE-bla reporter, beta-lactamase ratio, CoCl2, 17 h; activation: active compounds read high. Put shortly: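 Compounds in a titration series were added to ME-180 reporter cells alongside an EC50 level of CoCl2. After 17 hours, beta-lactamase activity was read as the 460nm/530nm emission ratio of CCF4, giving AC50 values.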

A number with no mark means an inactive call. Inconclusive results are not listed. Calls of active or inactive are those of the source. Unless noted, calls come from the whole dose curve; as a rule, active = well fitted curve in the direction sought with a large enough effect; inconclusive = small, poorly fitted or top-dose-only effect, or another doubt; inactive = no such curve, though single readings can be large; an effect the other way counts as inactive or inconclusive.

Sequence of Cytochrome P450 3A4 (Homo sapiens) (P08684 whole entry, looked up): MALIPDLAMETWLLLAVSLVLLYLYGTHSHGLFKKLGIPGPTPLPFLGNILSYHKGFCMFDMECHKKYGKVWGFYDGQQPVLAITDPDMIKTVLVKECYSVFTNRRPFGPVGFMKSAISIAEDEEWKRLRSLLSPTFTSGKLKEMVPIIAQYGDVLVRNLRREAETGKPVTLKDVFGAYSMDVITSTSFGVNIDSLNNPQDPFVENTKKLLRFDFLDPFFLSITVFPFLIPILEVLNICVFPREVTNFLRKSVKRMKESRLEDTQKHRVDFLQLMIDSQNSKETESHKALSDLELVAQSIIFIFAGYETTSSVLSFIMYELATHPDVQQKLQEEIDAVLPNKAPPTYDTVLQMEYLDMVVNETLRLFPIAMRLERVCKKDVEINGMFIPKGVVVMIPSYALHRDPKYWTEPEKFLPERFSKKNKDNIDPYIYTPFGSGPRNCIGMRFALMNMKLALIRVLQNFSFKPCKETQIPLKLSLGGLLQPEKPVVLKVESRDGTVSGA
Sequence of Cytochrome P450 2C19 (Homo sapiens) (P33261 whole entry, looked up): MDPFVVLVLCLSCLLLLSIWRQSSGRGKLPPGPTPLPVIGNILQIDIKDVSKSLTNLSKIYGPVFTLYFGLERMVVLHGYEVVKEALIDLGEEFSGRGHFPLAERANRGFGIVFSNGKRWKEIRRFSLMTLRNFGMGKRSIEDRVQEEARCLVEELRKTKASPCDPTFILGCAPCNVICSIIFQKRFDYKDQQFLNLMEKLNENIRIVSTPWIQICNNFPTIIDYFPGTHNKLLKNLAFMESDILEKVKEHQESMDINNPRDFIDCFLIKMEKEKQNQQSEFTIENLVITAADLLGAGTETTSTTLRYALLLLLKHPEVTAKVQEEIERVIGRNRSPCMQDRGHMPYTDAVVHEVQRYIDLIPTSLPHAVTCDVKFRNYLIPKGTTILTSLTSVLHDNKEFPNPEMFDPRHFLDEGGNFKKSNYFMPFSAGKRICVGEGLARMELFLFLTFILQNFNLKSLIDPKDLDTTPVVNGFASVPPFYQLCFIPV
Sequence of Dual specificity protein kinase CLK4 (Homo sapiens) (Q9HAZ1 whole entry, looked up): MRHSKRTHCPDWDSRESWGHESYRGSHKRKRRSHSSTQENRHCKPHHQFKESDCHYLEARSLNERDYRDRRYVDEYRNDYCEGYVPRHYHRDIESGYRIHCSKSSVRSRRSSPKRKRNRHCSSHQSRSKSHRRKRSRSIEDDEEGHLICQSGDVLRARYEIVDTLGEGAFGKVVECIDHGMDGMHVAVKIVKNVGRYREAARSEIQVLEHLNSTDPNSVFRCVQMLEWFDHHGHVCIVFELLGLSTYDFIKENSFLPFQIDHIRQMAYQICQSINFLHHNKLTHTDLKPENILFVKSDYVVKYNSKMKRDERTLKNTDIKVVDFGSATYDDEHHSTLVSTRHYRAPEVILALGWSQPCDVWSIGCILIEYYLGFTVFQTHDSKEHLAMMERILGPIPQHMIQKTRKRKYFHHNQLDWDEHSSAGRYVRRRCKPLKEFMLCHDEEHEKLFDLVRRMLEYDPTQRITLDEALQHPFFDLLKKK
Sequence of 3',5'-cyclic-AMP phosphodiesterase 4B (Homo sapiens) (Q07343 whole entry, looked up): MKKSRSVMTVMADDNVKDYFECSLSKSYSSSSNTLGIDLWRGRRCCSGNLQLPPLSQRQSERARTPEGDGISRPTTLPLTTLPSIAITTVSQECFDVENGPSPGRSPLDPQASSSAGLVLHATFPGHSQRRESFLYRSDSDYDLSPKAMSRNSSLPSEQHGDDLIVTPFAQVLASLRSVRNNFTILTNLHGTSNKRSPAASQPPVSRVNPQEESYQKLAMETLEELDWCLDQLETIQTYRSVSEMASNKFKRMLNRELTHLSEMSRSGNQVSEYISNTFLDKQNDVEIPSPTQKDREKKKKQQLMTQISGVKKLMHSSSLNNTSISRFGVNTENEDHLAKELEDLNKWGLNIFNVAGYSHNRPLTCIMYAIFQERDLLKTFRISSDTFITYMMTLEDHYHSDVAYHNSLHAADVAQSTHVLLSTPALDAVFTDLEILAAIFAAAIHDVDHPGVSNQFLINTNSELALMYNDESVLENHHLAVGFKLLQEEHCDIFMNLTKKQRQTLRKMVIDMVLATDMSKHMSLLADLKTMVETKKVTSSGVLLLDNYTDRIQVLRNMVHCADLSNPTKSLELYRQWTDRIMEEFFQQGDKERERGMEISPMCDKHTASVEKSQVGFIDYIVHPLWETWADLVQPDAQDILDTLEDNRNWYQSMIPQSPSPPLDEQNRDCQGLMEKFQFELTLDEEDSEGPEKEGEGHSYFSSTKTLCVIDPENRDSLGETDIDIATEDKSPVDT
Sequence of Lysosomal acid glucosylceramidase (Homo sapiens) (P04062 whole entry, looked up): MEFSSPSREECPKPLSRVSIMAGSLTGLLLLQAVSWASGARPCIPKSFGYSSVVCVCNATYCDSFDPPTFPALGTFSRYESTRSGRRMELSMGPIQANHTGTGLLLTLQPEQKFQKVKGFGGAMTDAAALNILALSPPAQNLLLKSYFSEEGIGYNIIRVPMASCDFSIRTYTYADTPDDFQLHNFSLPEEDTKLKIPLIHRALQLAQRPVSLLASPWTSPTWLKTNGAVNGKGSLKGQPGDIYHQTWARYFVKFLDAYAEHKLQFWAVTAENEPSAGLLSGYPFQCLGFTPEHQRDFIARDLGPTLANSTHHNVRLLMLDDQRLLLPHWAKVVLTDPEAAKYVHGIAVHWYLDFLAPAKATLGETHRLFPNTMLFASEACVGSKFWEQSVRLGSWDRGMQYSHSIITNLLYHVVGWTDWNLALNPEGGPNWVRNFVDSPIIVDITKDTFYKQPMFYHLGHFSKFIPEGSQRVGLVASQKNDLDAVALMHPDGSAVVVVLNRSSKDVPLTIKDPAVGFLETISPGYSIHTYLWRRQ

Turning to `COc1ccccc1CNc1ccnc(-c2ccc(N(C)C)cc2)n1`, the activity change, negative = inhibition was -10.1% in assay [1] and -1.75% in [3]. Moreover, the Potency in assay [2] is 0.794 µM (active); in assay [5] it was above 46 µM; in assay [6], above 46 µM; in assay [9], 7.94 µM (active); in assay [11], 0.501 µM (active). Besides, the activity, negative = inhibition in assay [4] was -10.8%. The Potency result in assay [7], in [8], in [10], in assay [12], in assay [13] and in [14] was “inactive” throughout. Further, the Potency result in assay [15] is “inactive”. Moreover, the result in assay [16] was inactive.

Turning to `Cc1cccc(CNc2ccnc(-c3ccccc3Cl)n2)c1`, the activity change, negative = inhibition in [1] is -2.43%; in [3] it was -3.52%. Moreover, the Potency in assay [2] is 1.58 µM (active); in [5] it was above 46 µM; in [6], above 46 µM; in [9], 3.98 µM (active); in assay [17] it was 1.26 µM (active); in assay [15], 28.2 µM (active). In assay [4], the activity, negative = inhibition was -10.7%. Moreover, the Potency result in assay [7], in assay [10], in assay [12], in [13] and in assay [14] was “inactive” throughout. In addition, in assay [16], the result was inactive.

`O=c1c(-c2cccs2)nc2cncnc2n1Cc1ccc(F)cc1`: the activity change, negative = inhibition was -19.2% in assay [1] and -15.7% in assay [3]. In addition, the Potency in assay [2] was 2.51 µM (active); in assay [5], above 9.22 µM; in assay [6], above 46 µM; in assay [17] it was 7.94 µM (active). Moreover, the activity, negative = inhibition in assay [4] is -3.58%. Moreover, the Potency entry in assay [7], in assay [8], in [10], in assay [12], in [13] and in assay [14] was “inactive” in each case. Also, the Potency entry in assay [15] is “inactive”. Besides, the outcome in assay [16] was inactive.

As to `Cc1noc(C)c1-c1nccc(N2CCN(C)CC2)n1`, the activity change, negative = inhibition in [1] is 16%; in assay [3], -10.9%. Further, the Potency was 2 µM (active) in [2], above 46 µM in assay [5] and above 46 µM in assay [6]. For the same molecule, the activity, negative = inhibition in [4] is 11.7%. Further, the Potency entry in [7], in assay [8], in assay [12], in [13] and in assay [14] was “inactive” in each case. In assay [16], the result was inactive.

For the molecule `COCCNc1ncnc2ccc(-c3c(C)noc3C)cc12`, the Potency in [18] is above 11.4 µM; in assay [2], 3.98 µM (active); in [5], above 46 µM; in [6], above 46 µM; in assay [19] it was 1.58 µM (active); in [12], 3.98 µM (active). For the same molecule, the Potency in assay [13] was 0.708 µM (active); in [14] it was 1.41 µM (active). The Potency result in assay [7], in assay [8], in assay [10] and in assay [15] was “inactive” in each case. For the same molecule, the result in assay [16] was inactive.

`Cc1cccc(CNc2ccnc(-c3cccc(C#N)c3)n2)c1`: the Potency is above 11.4 µM in [18]; 0.398 µM (active) in assay [2]; above 46 µM in assay [5]; above 46 µM in assay [6]; 1.26 µM (active) in assay [9]; 2.51 µM (active) in [17]. The Potency in assay [12] is 11.2 µM (active); in assay [13] it was 7.94 µM (active); in assay [14] it was 11.2 µM (active). Further, the Potency result in assay [8], in assay [10] and in assay [15] was “inactive” each time. The result in [16] was inactive.
